Measurements from PubChem BioAssay (NCI).
This is part of a sample that, as a whole, favours compounds with a hit. Of some 79,000 tested, about 15% had one in any assay. Rule as the data show it: active = growth inhibition above about 70%; inactive = the rest.

Tests used:
[1] = NCI Yeast Anticancer Drug Screen. Data for the rad50 strain (AID 155);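 also: 0% = growth of vehicle-only cultures of the same strain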; settings: S. cerevisiae rad50 strain growth inhibition; at 50.0 µM; hits give high values
Method in brief: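 Growth of the mutant yeast was measured after compound exposure and referenced to vehicle-treated cultures.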

[2] = NCI Yeast Anticancer Drug Screen. Data for the mec2-1 strain (AID 157); settings: S. cerevisiae mec2-1 strain, at 50.0 µM, hits give high values
Method in brief: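 mec2-1 yeast strain, carrying an alteration in DNA damage repair or cell cycle control, was exposed to compounds; growth inhibition was measured relative to vehicle-treated controls.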

[3] = NCI Yeast Anticancer Drug Screen. Data for the sgs1 mgt1 strain (AID 161);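 also: 0% = growth of cultures given vehicle only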; settings: S. cerevisiae sgs1 mgt1 strain, at 50.0 µM, hits give high values
Method in brief: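 This yeast growth screen uses a strain with defined DNA-repair lesions; compound-treated growth is compared with vehicle-treated growth.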

[4] = NCI Yeast Anticancer Drug Screen. Data for the cln2 rad14 strain (AID 165);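 also: 0% = growth equal to vehicle treated cultures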; settings: S. cerevisiae cln2 rad14 strain, at 50.0 µM, hits give high values
Method in brief: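 Yeast carrying cln2 and rad14 alterations (cell cycle control and DNA damage repair) were exposed to compounds. Growth inhibition was measured against vehicle-treated controls.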

[5] = NCI Yeast Anticancer Drug Screen. Data for the bub3 strain (AID 167); settings: S. cerevisiae bub3 mutant strain, at 50.0 µM, hits give high values
Method in brief: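 Whole-cell yeast assay. The mutant strain was incubated with compounds, and growth inhibition was determined by comparison with vehicle-treated cells.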

[6] = NCI Yeast Anticancer Drug Screen. Data for the mlh1 rad18 strain (AID 175); settings: S. cerevisiae mlh1 rad18 strain growth inhibition; at 50.0 µM; hits give high values
Method in brief: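 Growth inhibition of the yeast strain was measured after compound exposure and expressed relative to vehicle-treated controls. The strain carries defined defects in DNA damage repair.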

Measured: growth inhibition

O=C1CCCc2ccc([N+](=O)[O-])cc21
inactive: [1] -3.35% | [2] -54.7% | [3] -17.2% | [4] 18.6% | [5] -11.8% | [6] 23.1%

CC(C)(C)CC(CC(C)(C)C)C(=O)O
inactive: [1] 28.9% | [2] -1.2% | [3] -3.5% | [4] 1.85% | [5] 4.05% | [6] 21.3%

C/C(=N\n1c(-c2ccccc2)nc2ccccc2c1=O)c1ccc(C)cc1
inactive: [1] 5.25% | [2] 7.8% | [3] -2.7% | [4] 1.5% | [5] 4.95% | [6] -1.75%

O/N=C/c1ccccc1O
inactive: [1] 14.9% | [2] -19.1% | [3] -0.3% | [4] 9.65% | [5] -7.85% | [6] 10.2%

N#CCCCN1C(=O)c2ccccc2C1=O
inactive: [1] -22.1% | [2] -18.9% | [3] -8.25% | [4] 21% | [5] -15.5% | [6] -18.4%

CCOC(=O)C(NC(=O)CC)(Nc1ccc(S(=O)(=O)Nc2ncccn2)cc1)C(F)(F)F (stereo not drawn)
inactive: [1] -19.4% | [2] -14.9% | [3] -10.5% | [4] 20.1% | [5] -9.55% | [6] -7.05%

CC(C)(C)C(=O)/C=C/c1ccc(Oc2ccccc2)cc1
inactive: [1] 27.8% | [2] -28.7% | [3] 4.05% | [4] -15.6% | [5] -19.8% | [6] -20.8%

O=C(OC1CC2CCC1C2)c1cc([N+](=O)[O-])cc([N+](=O)[O-])c1 (stereo not drawn)
inactive: [1] 8.55% | [2] -1.4% | [3] -9% | [4] -20.4% | [5] -3.7% | [6] -3%

C/C(CC1SCCCS1)=C(/C)CC1SCCCS1
inactive: [1] -34.8% | [2] -38.6% | [3] -23.1% | [4] -5% | [5] 2.25% | [6] -45%

N#CCCCCN1CCCC1
inactive: [1] 32.2% | [2] -8.7% | [3] 3.4% | [4] 12.7% | [5] 10.1% | [6] 9.05%

CN1C(C(=O)O)CCC1C(=O)O (stereo not drawn)
inactive: [1] -1.2% | [2] 7.6% | [3] 6.55% | [4] -31.8% | [5] -0.4% | [6] 2%

CCCn1cnc2c(NN=O)ncnc21
inactive: [1] -42% | [2] -13.2% | [3] -51.6% | [4] -23.2% | [5] -9.35% | [6] -45.5%

CCOC(=O)C(CC)N1C(=O)c2ccccc2S1(=O)=O (stereo not drawn)
inactive: [1] -16.1% | [2] -10.5% | [3] -12.4% | [4] 48.2% | [5] 33.5% | [6] -12.6%

CCCCc1c2c(nc3c1CCc1cc4cc5c(nc4nc1-3)-c1nc3c(c(CCCC)c1CC5)CCCC3)CCCC2
inactive: [1] 7.5% | [2] 24.9% | [3] 16.1% | [4] -45.7% | [5] 9.95% | [6] 29.4%

COC(=O)C(CCc1ccccc1[N+](=O)[O-])C(=O)OC
inactive: [1] 38.6% | [2] 10.8% | [3] 11.7% | [4] -4.45% | [5] 43% | [6] 34.1%

NC(CO)C(=O)NCC(=O)O (stereo not drawn)
inactive: [1] -29.5% | [2] 5.75% | [3] -30.2% | [4] -79.5% | [5] -18.2% | [6] -23.9%

O=C1C(Cl)(Cl)C(=O)C(Cl)(Cl)C(=O)C1(Cl)Cl
inactive: [1] 20.2% | [2] 24.5% | [3] 47% | [4] 0.4% | [5] 16.3% | [6] 31.7%

Cc1cc(S(=O)(=O)Nc2nc(N)nc(N3CCOCC3)n2)c(SCC(=O)O)cc1Cl
inactive: [1] 5.75% | [2] 19.4% | [3] 15.2% | [4] 12.9% | [5] 6.25% | [6] 18.2%

CCOC(=O)CCC[n+]1cccc(C#N)c1
inactive: [1] 3.3% | [2] 1.4% | [3] 2% | [4] -3.35% | [5] -3.15% | [6] -1.35%

CCOc1ccccc1NC(=O)C(=O)C(/C(=N/N)C(=O)OC)c1nc2ccc([N+](=O)[O-])cc2[nH]c1=O (stereo not drawn)
inactive: [1] 16.9% | [2] -10% | [3] 5.7% | [4] 15.4% | [5] -1.35% | [6] 9.25%

Cc1cc(N/N=C/c2ccc(Cl)cc2)c2cc3c(cc2n1)OCO3
inactive: [1] 24.2% | [2] -4.5% | [3] -7% | [4] 1.6% | [5] 27.5% | [6] 14.7%

COC(=O)C(C(=O)C(N)=O)c1csc(-n2nc(-c3ccccc3)cc2-c2ccccc2)n1 (stereo not drawn)
inactive: [1] -1.5% | [2] -13.4% | [3] -13.8% | [4] 10.2% | [5] 30.2% | [6] -7.2%

O=S(=O)(c1ccc(Br)cc1)N1CCN(S(=O)(=O)c2ccc(Br)cc2)CC1
inactive: [1] -24.4% | [2] -23.9% | [3] -35.2% | [4] -43.2% | [5] -23.4% | [6] -10.1%

NC(N)=N/N=C/c1c(Cl)nc2sccn12
inactive: [1] -11.4% | [2] -64.8% | [3] -17.5% | [4] -30.3% | [5] -8.8% | [6] -5.6%

O=C(O)C1CSC(c2cccs2)N1 (stereo not drawn)
inactive: [1] -19.2% | [2] -46.5% | [3] -4.4% | [4] 1.4% | [5] -32.2% | [6] -8.1%

CC1=NC(C(=O)O)CC1C (stereo not drawn)
inactive: [1] 1.15% | [2] 4% | [3] -5.35% | [4] -7.7% | [5] 1.45% | [6] -1.3%

Cn1c(=O)c2ccccc2c2cc(Br)ccc21
inactive: [1] 41.1% | [2] 6.05% | [3] 4.15% | [4] -14.8% | [5] 7.8% | [6] 20.6%

S=C1Cc2c([nH]c3ccccc23)-c2ccccc2N1
inactive: [1] -11.1% | [2] 26.6% | [3] -8.85% | [4] -3.9% | [5] 23.2% | [6] 2.45%

NNC(=O)CNc1cccc(Br)c1
inactive: [1] -16.1% | [2] -24.6% | [3] -6.1% | [4] 16.9% | [5] -32.4% | [6] -11.4%

C1CCSCCCCSCCCCSCCCCSC1
inactive: [1] 20.4% | [2] 18% | [3] 23.4% | [4] 6.5% | [5] 16.9% | [6] 35.8%

C=C(C)CC1CC(=O)OC1=O (stereo not drawn)
inactive: [1] 26% | [2] -16.4% | [3] 13.6% | [4] -21.9% | [5] -9.8% | [6] 4.35%

CCCNC1=C(OC)C(=O)C(NCCC)=C(OC)C1=O
inactive: [1] -0.3% | [2] 6.8% | [3] 9.15% | [4] -47.5% | [5] 2% | [6] -9.15%

O=C1NC(=O)[C@@H](OCC2CCCCC2)[C@@H]2OCC3OC(C(O)C3O)C12 (stereo partly drawn)
inactive: [1] -33.9% | [2] -3.1% | [3] 9.9% | [4] 23.2% | [5] 10.3% | [6] -5.7%

CC(C)(C)CC(C)(C)[N+](=O)[O-]
inactive: [1] -1.15% | [2] -14.6% | [3] 2.75% | [4] 6.85% | [5] -3.25% | [6] 18.4%

CC(C)N=C(c1ccccc1)N(O)c1ccccc1
inactive: [1] -0.4% | [2] 3.15% | [3] -0.75% | [4] -10.3% | [5] 4.2% | [6] 5.05%

COC1(OC)C(c2ccc([N+](=O)[O-])cc2)C([N+](=O)[O-])C1(OC)OC (stereo not drawn)
inactive: [1] -14.1% | [2] -16.1% | [3] -32% | [4] -11.4% | [5] -8.4% | [6] -17.6%

Cc1csc(-n2nc(C)cc2C)n1
inactive: [1] -5.35% | [2] -23.1% | [3] -37.2% | [4] 6.75% | [5] -30.9% | [6] -6.05%

CC(=O)NNc1nc(C)c(C(/C=C/c2cccc([N+](=O)[O-])c2)=N/NC(=S)NN)s1
inactive: [1] 5.85% | [2] -5% | [3] 2.2% | [4] 4.35% | [5] 12.4% | [6] 12.1%
